Results on 40 compounds are retold here after PubChem BioAssay (Tox21).

“And” between values parts separate entries of the source, which are not always exact repeats. Equal entries are not always repeated. Inconclusive results are not listed. The source made the active and inactive calls. The call rests on the fitted dose curve; in most records, active means well fitted activation curve with a large enough effect in the repeat runs; inconclusive means weak or mixed curves; inactive means flat fitted curve, though single readings scatter.
On the % scale 0 is the no-effect control and ±100 the full control effect; potency means the concentration at half of the fitted maximal effect.

The test can be described thus: A CellTox Green Cytotoxicity Assay to monitor cytotoxicity in HEK293 cells - 8 hour (AID 1224884). Further: nearly all actives have a fitted effect of over 35% in size. Conditions: CellTox Green fluorescence; series mostly up to 76.8 µM; cytotoxicity increase: at the top concentration. From the text:
National Center for Advancing Translational Sciences [NCATS]
NIH Chemical Genomics Center [NCGC]
U.S. Environmental Protection Agency [EPA]
National Institutes of Environmental Health Sciences [NIEHS]
National Toxicology Program [NTP]
Cell-based models are critical for drug discovery. Determining the natural cytotoxic effects resulting from test compounds is an essential research activity. A CellTox Green Cytotoxicity Assay to monitor cytotoxicity in real time of continues cell culture during 40 hours of the compound treatment was used to screen Tox21 10K library compounds in Hek293 cells. CellTox Green Cytotoxicity Assay is a nonlytic, homogeneous, biofluorescent method to measure cytotoxicity in cell culture after experimental manipulation. The assay system uses a proprietary asymmetric cyanine dye that is excluded from viable cells but preferentially stains the dead cell's DNA. […] Viable cells produce no appreciable increases in fluorescence. Therefore, the fluorescence signal produced by the binding interaction with dead cell DNA is proportional to cytotoxicity.
The mixture of Hek293 cell suspension and reagents were dispensed at 600cells/6 ul/well in 1536-well tissue culture treated black solid bottom plates using a Multidrop dispenser. After the assay plates were incubated at a 37 C/5% CO2 incubator for 5 hours, 23 nL of compounds dissolved in DMSO, positive and negative controls was transferred to the assay plate by a pintool work station. The plates were incubated at 37 C for 40 hours. The fluorescence intensity were measured at 0h, 8h, 16h, 24h, 32h and 40h time points using ViewLux plate reader during compound treatment.
Regarding `C[CH2][Hg][N]1C(=O)C2C(C1=O)C1(Cl)C(Cl)=C(Cl)C2(Cl)C1(Cl)Cl` (stereo not given), the Potency was 4.65 µM (active).

`CCN(CC)c1c([N+](=O)[O-])cc(C(F)(F)F)c(N)c1[N+](=O)[O-]`: the “cytotoxicity increase” value was 12.8% (inactive).

As to `CC(=[OH+])/C=C(/C)[O-].CC(=[OH+])/C=C(\C)[O-].CC(=[OH+])/C=C(\C)[O-].[Fe]`, the “cytotoxicity increase” value is -0.971% (inactive).

As for `C=CCC1=C(C)C(OC(=O)C2C(C=C(C)C)C2(C)C)CC1=O` (stereo not given), the Potency was 51.9 µM (active).

With `[Cl][Sb]([Cl])[Cl]`, the “cytotoxicity increase” value is -7.04% (inactive).

Take `Cc1cc(C(F)(C(F)(F)F)C(F)(F)F)ccc1NC(=O)c1cccc(I)c1C(=O)NC(C)(C)CS(C)(=O)=O`: the “cytotoxicity increase” value was -11.1% [at 35.3 µM] (inactive).

For the compound `Oc1c(Br)c(Br)c(Br)c(Br)c1Br`, the “cytotoxicity increase” value is -2.65% (inactive).

On to `COc1ccc([N+](=O)[O-])cc1O`, for which the “cytotoxicity increase” value was -0.723% [at 35.3 µM] (inactive).

For the compound `CC(C)[C@H](C(=O)O[C@H](C#N)c1cccc(Oc2ccccc2)c1)c1ccc(Cl)cc1`, the “cytotoxicity increase” value was 26.1% (inactive).

With `C=CC(=O)N(C)C`, the “cytotoxicity increase” value was -11.6% (inactive).

As to `[Cl][Sn]([c]1ccccc1)([c]1ccccc1)[c]1ccccc1`, the Potency is 2.33 µM (active).

Turning to `CN(C)C(=S)[S-].CN(C)C(=S)[S-].[Cu+2]`, the cytotoxicity increase is -12.4% [at 15.8 µM] (inactive).

As for `C[C@@H](Oc1ccc(Cl)cc1Cl)C(=O)O`, the “cytotoxicity increase” value was 1.5% (inactive).

In the case of `CC[C@H](C)[C@H]1O[C@]2(C=C[C@@H]1C)C[C@@H]1C[C@@H](C/C=C(\C)[C@@H](O[C@H]3C[C@H](OC)[C@@H](O[C@H]4C[C@H](OC)[C@@H](O)[C@H](C)O4)[C@H](C)O3)[C@@H](C)/C=C/C=C3\CO[C@@H]4[C@H](O)C(C)=C[C@@H](C(=O)O1)[C@]34O)O2`, the “cytotoxicity increase” value is 16.8% [at 35.3 µM] (inactive).

As to `CC(=O)[O-].CC(=O)[O-].O.O.[Cd+2]`, the “cytotoxicity increase” value is 0.983% (inactive).

For the compound `CCC[CH2][Sn]([CH2]CCC)([CH2]CCC)[O]C(=O)c1ccccc1`, the Potency was 11 µM (active).

For `CC1(C)CC/C(=C/c2ccc(Cl)cc2)C1(O)Cn1cncn1` (stereo not given), the “cytotoxicity increase” value is 13.4% (inactive).

Turning to `CCOP(=S)(OCC)OC(Cl)C(Cl)(Cl)Cl` (stereo not given), the “cytotoxicity increase” value is 8.94% (inactive).

`c1cc[c]([Sb]([c]2ccccc2)[c]2ccccc2)cc1`: the “cytotoxicity increase” value was 12.3% (inactive).

With `C[C@]12CC[C@@H]3c4ccc(OC(=O)N(CCCl)CCCl)cc4CC[C@H]3[C@@H]1CC[C@@H]2O`, the “cytotoxicity increase” value was 0.0682% [at 35.3 µM] (inactive).

As to `CCCCCCCCCCCCCC[P+](CCCCCC)(CCCCCC)CCCCCC` (tested in a mixture with another compound), the Potency was 24.6 µM (active).

For the compound `CCOC(=O)CC(=O)CCl`, the “cytotoxicity increase” value is -9.85% (inactive).

For the compound `CCSC(C)CC1CC(=O)C(/C(CC)=N/OC/C=C/Cl)=C(O)C1` (stereo not given), the “cytotoxicity increase” value was 3.35% [at 35.3 µM] (inactive).

For the compound `OC(Cc1ccccc1Cl)(Cn1cncn1)C1(Cl)CC1` (stereo not given), the “cytotoxicity increase” value is -1.24% (inactive).

For `[CH3][Hg][Cl]`, the “cytotoxicity increase” value is 10.1% (inactive).

On to `ClC1=C(Cl)[C@]2(Cl)[C@@H]3[C@@H](Cl)[C@@H](Cl)C[C@@H]3[C@@]1(Cl)C2(Cl)Cl`, for which the “cytotoxicity increase” value is 7.23% (inactive).

Consider `O=C(CCl)C(Cl)Cl`, for which the “cytotoxicity increase” value is -18.2% (inactive).

In the case of `C[C@@H]1O[C@@H](O[C@@H]2C=C3CC[C@@H]4[C@H](CC[C@]5(C)[C@@H](c6ccc(=O)oc6)CC[C@]45O)[C@@]3(C)CC2)[C@H](O)[C@H](O)[C@H]1O`, the “cytotoxicity increase” value was -5.75% [at 35.3 µM] (inactive).

As for `N#CCCSCCC#N`, the “cytotoxicity increase” value was 4.98% (inactive).

In the case of `Cn1cc(C2=C(c3cn(C4CCN(Cc5ccccn5)CC4)c4ccccc34)C(=O)NC2=O)c2ccccc21`, the “cytotoxicity increase” value is 1.94% [at 35.3 µM] (inactive).

Turning to `COC(=O)N(C(=O)N1COC2(C(=O)OC)Cc3cc(Cl)ccc3C2=N1)c1ccc(OC(F)(F)F)cc1` (stereo not given), the “cytotoxicity increase” value is -4.49% [at 35.3 µM] (inactive).

`BrCC(Br)c1ccccc1` (stereo not given): the “cytotoxicity increase” value was 0.804% (inactive).

For the compound `CCOC(=O)C1(c2ccccc2)CCN(CCC(C#N)(c2ccccc2)c2ccccc2)CC1`, the “cytotoxicity increase” value is 12.5% [at 35.3 µM] (inactive).

In the case of `ClC1=C(Cl)C2(Cl)C3C(Cl)C=CC3C1(Cl)C2(Cl)Cl` (stereo not given), the Potency was 55.2 µM (active) and 49 µM (active).

For the compound `Oc1ccc(C(c2ccc(O)cc2)(C(F)(F)F)C(F)(F)F)cc1`, the “cytotoxicity increase” value is 1.33% (inactive).

Consider `Cl/C=C\CCl`, for which the “cytotoxicity increase” value is 26.4% (inactive).

Regarding `O=c1c(C2CC(c3ccc(-c4ccc(Br)cc4)cc3)Cc3ccccc32)c(O)sc2ccccc12` (stereo not given), the “cytotoxicity increase” value was -6.44% [at 35.3 µM] (inactive).

For the compound `ClC1=C(Cl)[C@]2(Cl)[C@H]3[C@H]([C@H]4C=C[C@H]3C4)[C@@]1(Cl)C2(Cl)Cl`, the “cytotoxicity increase” value is -0.861% (inactive).

As to `Cc1ccc(C(=O)Cl)cc1`, the “cytotoxicity increase” value was 14.3% (inactive).

On to `O=c1[nH]c2ccccc2n1C1CCN(CCCC(c2ccc(F)cc2)c2ccc(F)cc2)CC1`, for which the Potency entry is “inactive”.
